In test [1] the target is Cellular tumor antigen p53 (Homo sapiens) (UniProt P04637). The experiment in a line: TOX21_p53_BLA_p2_ratio: Tox21 HCT-116 p53 Agonism Beta-lactamase Assay, Ratio, Phase 2 (AID 2283592). An outline of the steps: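 HCT116 cells carrying a p53-responsive beta-lactamase reporter were plated, incubated 5 h at 37C, then dosed with compounds in DMSO (217-fold dilution) for 16 h. CCF4-AM substrate was added for 2 h at room temperature; the 460/530 nm emission ratio gave gain-of-signal activity relative to DMSO.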

Test [2] has the same target. Briefly: TOX21_p53_BLA_p3_ratio: Tox21 HCT-116 p53 Agonism Beta-lactamase Assay, Ratio, Phase 3 (AID 2283596). An outline of the steps: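 HCT116 p53-bla cells (4000/well) given compound in DMSO (217-fold dilution) after 5 h, incubated 16 h at 37C. CCF4-AM substrate 2 h at room temperature; 460/530 nm emission ratio, gain fitted against DMSO.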
The target is the same in test [3]. The experiment in a line: TOX21_p53_BLA_p5_ratio: Tox21 HCT-116 p53 Agonism Beta-lactamase Assay, Ratio, Phase 5 (AID 2283599). An outline of the steps: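 HCT-116 p53-bla cells (4000/well) plated 5 h, dosed with compound (217-fold DMSO dilution) for 16 h at 37 C; CCF4-AM substrate 2 h at room temperature. Activity is the 460/530 nm emission ratio (405 nm excitation), fitted in gain-of-signal direction versus DMSO.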

Test [4] shares this target. Briefly: TOX21_p53_BLA_p4_ratio: Tox21 HCT-116 p53 Agonism Beta-lactamase Assay, Ratio, Phase 4 (AID 2283601). An outline of the steps: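 HCT-116 p53 beta-lactamase reporter cells (4000/well) preincubated 5 h, then compound (217-fold dilution of DMSO stock) for 16 h at 37C. CCF4-AM substrate added 2 h at room temperature; 460/530 nm emission ratio fitted upward versus DMSO.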

Test [5] is described as follows: TOX21_p53_BLA_p5_viability: Viability Assessment in the Tox21 HCT-116 p53 Agonism Beta-lactamase Assay, Phase 5 (AID 2283600). An outline of the steps: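 Cells were plated at 4000/well, rested 5 h at 37C, then given compounds in DMSO (217-fold dilution) for 16 h at 37C, 5% CO2. Following the CCF4-AM beta-lactamase read, CellTiter-Glo was added and luminescence was read after 30 min at room temperature.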

Test [6] has as its target Thyroid hormone receptor alpha (Rattus norvegicus) + Thyroid hormone receptor beta (Rattus norvegicus) (UniProt P18113+P63059). Briefly: TOX21_TR_LUC_GH3_Antagonist_Followup: Tox21 GH3 Thyroid Hormone Receptor Antagonism Luciferase Follow-Up Assay (AID 2283942). The method in brief: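 Antagonist mode: GH3 cells seeded 1,500/well, compounds at 15 concentrations (92 uM to 5nM final) plus T3 at 1.0 nM final, 24 h at 37C. Luciferase read with ONE-Glo after 30 min at room temperature.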

Test [7] concerns the target THRA (gene 7067) (UniProt P10827). Briefly: TOX21_TRA_COA_Antagonist_Followup_ratio: Tox21 Thyroid Hormone Receptor alpha Antagonism through Coactivator Recruitment Follow-Up Assay, Ratio (AID 2283953). An outline of the steps:
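This follow-up to the GH3 luciferase screen checks specificity in a cell-free format. It measures SRC-2 coactivator peptide binding to TRα LBD by TR-FRET and scores loss of ratio signal relative to DMSO.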

Test [8] concerns the target THRB (gene 7068) (UniProt P10828). Briefly: TOX21_TRB_BLA_Antagonist_Followup_ratio: Tox21 Thyroid Hormone Receptor beta Antagonism Beta-lactamase (BLA) Follow-Up Assay, Ratio (AID 2283958). An outline of the steps:
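In this antagonist-mode follow-up, a stably integrated GAL4-TRβ LBD fusion drives a UAS-beta-lactamase reporter in HEK293T cells. Loss of ratio signal relative to DMSO after 18 h treatment indicates activity; parallel CellTiter-Glo flags cytotoxicity.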

Test [9] in a line: TOX21_TRB_BLA_Antagonist_Followup_viability: Viability Assessment in the Tox21 Thyroid Hormone Receptor beta Antagonism Beta-lactamase (BLA) Follow-Up Assay (AID 2283961). The method in brief:
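HEK293T cells stably expressing GAL4-DBD/human TRβ-LBD with UAS-bla reporter, 3,000 cells/well in phenol red-free DMEM, 2% charcoal-stripped FBS. Compounds at 11 concentrations in triplicate, 18 h at 37C/5% CO2; viability by CellTiter-Glo luminescence after 30 min at room temperature.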

The target of test [10] is THRB (gene 7068) (UniProt P10828). Briefly: TOX21_TRB_COA_Antagonist_Followup_ratio: Tox21 Thyroid Hormone Receptor beta Antagonism through Coactivator Recruitment Follow-Up Assay, Ratio (AID 2283967). The method in brief: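 Cell-free TR-FRET: GST-TRb LBD (5.0 nM) with fluorescein-SRC-2 peptide (200 nM) and Tb anti-GST antibody (2 nM), 0.10% BSA. 520:495 nm emission ratio normalized to DMSO (0%) and T3 (100%).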

Test [11] deals with Retinoic acid receptor RXR-alpha (Homo sapiens) (UniProt P19793). Briefly: TOX21_TR_RXR_BLA_Antagonist_Followup_ratio: Tox21 Thyroid Hormone Receptor beta Retinoid X Receptor alpha (RXRa) Antagonism Beta-lactamase (BLA) Follow-Up Assay, Ratio (AID 2283972). An outline of the steps:
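RXRa-UAS-bla HEK293T cells in phenol red-free DMEM with 2% charcoal-stripped FBS; compounds at 11 concentrations in triplicate, 16 h at 37C. LiveBLAzer FRET-B/CCF4-AM substrate 2 h at room temperature; read as 460:530 nm ratio versus DMSO.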

Test [12] is described as follows: TOX21_p53_BLA_p4_viability: Viability Assessment in the Tox21 HCT-116 p53 Agonism Beta-lactamase Assay, Phase 4 (AID 2283597).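 Note: hits lower the luminescence signal meaning cytotoxicity.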 An outline of the steps: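 HCT116 p53-bla cells (4000/well) rested 5 h at 37C, then received compounds in DMSO (217-fold dilution) for 16 h at 37C, 5% CO2. CellTiter-Glo was added after the CCF4-AM read, and luminescence was read after 30 min at room temperature.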

Where “and” joins values, the source holds several entries; their conditions need not be identical. Identical values can stand only once. Records with an inconclusive call do not appear. Calls of active or inactive are those of the source. Rule for the calls: active = hit-call score of the fitted dose curve at least 0.9, where 1 is the maximum; inconclusive = response in the unintended direction; inactive = score below 0.9.

Sequence of Cellular tumor antigen p53 (Homo sapiens) (P04637 whole entry, looked up): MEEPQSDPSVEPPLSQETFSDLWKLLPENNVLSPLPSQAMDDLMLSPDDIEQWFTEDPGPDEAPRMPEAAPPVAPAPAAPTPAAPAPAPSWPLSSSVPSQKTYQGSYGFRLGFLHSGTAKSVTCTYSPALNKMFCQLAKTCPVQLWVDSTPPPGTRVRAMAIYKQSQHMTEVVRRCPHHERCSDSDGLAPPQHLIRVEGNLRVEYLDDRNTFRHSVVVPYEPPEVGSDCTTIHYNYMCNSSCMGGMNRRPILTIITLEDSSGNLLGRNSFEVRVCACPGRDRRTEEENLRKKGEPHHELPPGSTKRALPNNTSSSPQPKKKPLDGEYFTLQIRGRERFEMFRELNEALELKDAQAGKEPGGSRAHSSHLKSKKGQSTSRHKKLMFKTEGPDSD
Sequence of THRB (gene 7068) (P10828 whole entry, looked up, the tested form may be a part): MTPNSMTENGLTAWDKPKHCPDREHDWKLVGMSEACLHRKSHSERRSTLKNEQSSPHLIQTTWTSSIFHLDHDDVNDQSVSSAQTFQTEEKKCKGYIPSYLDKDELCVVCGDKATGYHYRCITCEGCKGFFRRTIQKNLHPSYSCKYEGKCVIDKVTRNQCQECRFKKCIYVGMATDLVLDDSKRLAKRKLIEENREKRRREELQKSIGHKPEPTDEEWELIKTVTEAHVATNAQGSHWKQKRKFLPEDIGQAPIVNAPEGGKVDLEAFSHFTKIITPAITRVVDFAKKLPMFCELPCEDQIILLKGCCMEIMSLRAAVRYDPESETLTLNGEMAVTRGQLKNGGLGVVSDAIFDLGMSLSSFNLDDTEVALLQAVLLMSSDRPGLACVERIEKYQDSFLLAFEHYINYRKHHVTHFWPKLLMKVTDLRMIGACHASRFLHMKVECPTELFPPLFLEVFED
Sequence of Retinoic acid receptor RXR-alpha (Homo sapiens) (P19793 whole entry, looked up): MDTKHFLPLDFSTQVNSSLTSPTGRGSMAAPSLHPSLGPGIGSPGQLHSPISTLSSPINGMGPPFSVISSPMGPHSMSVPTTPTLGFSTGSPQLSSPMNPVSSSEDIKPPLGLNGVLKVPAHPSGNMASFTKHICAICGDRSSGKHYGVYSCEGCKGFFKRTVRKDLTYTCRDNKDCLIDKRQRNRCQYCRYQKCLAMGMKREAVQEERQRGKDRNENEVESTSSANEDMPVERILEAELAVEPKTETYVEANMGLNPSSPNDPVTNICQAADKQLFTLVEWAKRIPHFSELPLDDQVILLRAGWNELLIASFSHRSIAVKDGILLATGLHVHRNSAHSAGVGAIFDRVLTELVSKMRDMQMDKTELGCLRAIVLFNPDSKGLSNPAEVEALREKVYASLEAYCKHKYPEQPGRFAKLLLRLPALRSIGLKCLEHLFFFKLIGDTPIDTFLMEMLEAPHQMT
Sequence of THRA (gene 7067) (P10827 whole entry, looked up, the tested form may be a part): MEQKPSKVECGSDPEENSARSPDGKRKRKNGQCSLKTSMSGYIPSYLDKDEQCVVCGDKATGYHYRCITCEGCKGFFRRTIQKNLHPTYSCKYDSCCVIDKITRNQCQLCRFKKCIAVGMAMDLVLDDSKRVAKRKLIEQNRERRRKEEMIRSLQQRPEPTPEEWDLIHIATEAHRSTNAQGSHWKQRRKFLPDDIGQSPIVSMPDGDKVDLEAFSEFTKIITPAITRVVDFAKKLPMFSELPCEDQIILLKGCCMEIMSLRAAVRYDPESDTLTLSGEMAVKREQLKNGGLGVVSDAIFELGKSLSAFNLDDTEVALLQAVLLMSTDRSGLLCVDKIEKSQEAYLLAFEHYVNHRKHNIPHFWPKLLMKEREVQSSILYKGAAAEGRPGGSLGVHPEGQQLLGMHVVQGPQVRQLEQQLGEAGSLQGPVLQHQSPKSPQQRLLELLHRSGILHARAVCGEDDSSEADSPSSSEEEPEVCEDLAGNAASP

For `C[N+]1(C)[C@@H]2CC[C@H]1CC(OC(=O)C(CO)c1ccccc1)C2` (some centres not stated), the outcome in test [1], in test [2], in [3] and in [4] was inactive.

For `CCCC[N+]1(C)CCCC1`, the result in test [1], in test [2], in [3] and in test [4] was inactive.

Consider `COc1c(C(C)(C)C)cc([N+](=O)[O-])c(C)c1[N+](=O)[O-]`, for which the outcome in [1], in test [2], in [5] and in [4] was inactive.

Turning to `COc1cc([C@@H]2c3cc4c(cc3[C@@H](O)[C@H]3COC(=O)[C@H]23)OCO4)cc(OC)c1O`, the results for the AC50 in test [1] and in test [8] were 35.5 µM (active) and 0.653 µM (active), respectively. Moreover, the outcome in [2], in [3], in test [4], in test [6], in [7] and in test [9] was inactive. The result in [10] and in test [11] was inactive.

In the case of `Cc1ncc(CNC(=O)N(CCCl)N=O)c(N)n1`, the result in test [1], in [2], in [3] and in test [4] was inactive.

For the molecule `NC(=O)C(Cl)Cl`, the result in [1], in test [12], in test [3] and in [4] was inactive.

With `OC(c1ccccc1)(c1ccccc1)C1CCNCC1`, the result in test [1], in test [2], in [3] and in test [4] was inactive.

For the molecule `CCC(N)Cc1c[nH]c2ccccc12` (configuration not stated), the outcome in [1], in test [2], in test [3] and in [4] was inactive.

Regarding `CCCCCN(C)CCC(O)(P(=O)(O)O)P(=O)(O)O`, the outcome in test [1], in test [12], in [3], in test [5] and in test [4] was inactive.

For `CCOP(=O)(OCC)OP(=O)(OCC)OCC`, the result in [1], in test [2], in test [3] and in [4] was inactive.

For the molecule `Cc1c(N)nc([C@H](CC(N)=O)NC[C@H](N)C(N)=O)nc1C(=O)N[C@H](C(=O)N[C@H](C)[C@@H](O)[C@H](C)C(=O)N[C@H](C(=O)NCCc1nc(-c2nc(C(=O)NCCC[S+](C)C)cs2)cs1)[C@@H](C)O)[C@@H](O[C@@H]1O[C@@H](CO)[C@@H](O)[C@H](O)[C@@H]1O[C@H]1O[C@H](CO)[C@@H](O)[C@H](OC(N)=O)[C@@H]1O)c1cnc[nH]1`, the AC50 in test [1] was 195 nM (active) and 1.16 µM (active); in test [2], 98.3 nM (active) and 922 nM (active); in test [3], 86.5 nM (active) and 808 nM (active); in test [4], 219 nM (active) and 730 nM (active).

For the molecule `Clc1ccc2ccccc2c1`, the result in test [1], in test [2], in test [3] and in [4] was inactive.

For `N#CC(Cl)Cl`, the result in [1], in test [12], in test [3] and in [4] was inactive.

For the molecule `CC(=O)OO`, the result in test [1], in test [2], in test [3] and in test [4] was inactive.

Consider `Nc1nc(N)nc(N)n1`, for which the result in test [1], in test [2], in [3] and in test [4] was inactive.

With `S=C=Nc1ccccc1`, the result in test [1], in [2] and in test [5] was inactive.

For the molecule `C(COCC1CO1)OCC1CO1` (configuration not stated), the result in test [1], in test [12], in test [3], in test [5] and in test [4] was inactive.

For `O=C1CC[C@@]2(O)[C@H]3Cc4ccc(O)c5c4[C@@]2(CCN3CC2CC2)[C@H]1O5`, the outcome in test [1], in test [2] and in test [4] was inactive.

For the molecule `CNC(=O)OCC[N+](C)(C)C`, the outcome in test [1] and in test [12] was inactive.

With `C[N+]1(CCF)[C@@H]2CC[C@H]1CC(OC(=O)C(O)(c1ccccc1)c1ccccc1)C2` (some centres not stated), the outcome in test [1] and in test [12] was inactive.

On to `O=C(N[C@H]1N=C(c2ccccc2F)c2cccc3c2N(CC3)C1=O)c1cc2ccccc2[nH]1`, for which the outcome in [1], in test [2], in test [3] and in test [4] was inactive.

`CSSC`: the outcome in test [1], in test [2] and in test [5] was inactive.

Turning to `CCOc1cc(OP(=S)(OC)OC)nc(CC)n1`, the result in test [1], in test [2] and in [4] was inactive.

For the origin of these results see PubChem BioAssay (EPA / NIEHS).
